CYP2C9 inh = blocks human cytochrome P450 2C9 | inhibition, % at 5 µM | P11712 | CYP2C9 Supersomes, luciferin-H conversion, luminescence | 96,000 tested, 20% active;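 active means blocking of liver enzyme CYP2C9 beyond about 50% at 5 µM, limit read from the data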
Target sequence (P11712 whole entry, looked up): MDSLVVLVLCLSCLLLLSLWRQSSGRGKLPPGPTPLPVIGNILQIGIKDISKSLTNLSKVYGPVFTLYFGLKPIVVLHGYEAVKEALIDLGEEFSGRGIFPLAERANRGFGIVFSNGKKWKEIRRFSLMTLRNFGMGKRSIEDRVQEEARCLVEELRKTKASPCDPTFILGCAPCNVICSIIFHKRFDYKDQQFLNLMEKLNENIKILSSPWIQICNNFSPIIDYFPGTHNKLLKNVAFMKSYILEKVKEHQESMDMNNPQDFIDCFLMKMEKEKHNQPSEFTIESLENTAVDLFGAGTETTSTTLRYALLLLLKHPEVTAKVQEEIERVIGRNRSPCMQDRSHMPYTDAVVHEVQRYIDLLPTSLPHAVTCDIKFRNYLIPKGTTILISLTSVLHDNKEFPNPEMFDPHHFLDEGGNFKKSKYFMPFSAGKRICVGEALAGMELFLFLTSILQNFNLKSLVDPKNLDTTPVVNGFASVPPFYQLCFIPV
CYP2C9 activ = increases human cytochrome P450 2C9 activity; 96,000 tested, 1.4% active; P11712; recombinant CYP2C9, luciferin-H conversion, luminescence; hits give high values; factor 1 = untreated enzyme, 0 = blocked; activation factor at 5 µM;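 active means activation factor of 2 or more for CYP2C9 at a 5 µM dose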
EphB4 antag = blocks human EphB4 binding to ephrin-B2. 97,000 tested, 0.15% active. AID 720. P54760. inhibition, % at 7 µM. EphB4 LBD / TNYL-RAW-Alexa532 peptide, fluorescence polarization;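 active means inhibition above the screen-wide mean inhibition plus 3 SD, cut at about 15% in these data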
CYP2C19 activ = activators of human cytochrome P450 2C19; AID 1025; P33261; 96,000 tested, under 10 active; activation factor at 5 µM; recombinant CYP2C19, luciferin-H EGE luminescence; hits give high values; 0 = fully inhibited enzyme, 1 = untreated enzyme;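 active means activation factor of at least 2 at 5 µM in the primary screen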
CYP2C19 inhib = inhibitors of human CYP2C19; P33261; CYP2C19 Supersomes, luciferin-H EGE luminescence, 30 min; inhibition, % at 5 µM; 96,000 tested, 21% active; AID 778;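 active means CYP2C19 inhibition above a set limit at 5 µM in the primary screen, cut at about 50% in these data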
A number is an active result; - = inactive; . = not tested or not shown. Only some compounds are listed: those with a hit (about 27% of all), similar ones and a draw of the others.

SMILES	CYP2C9 inh	CYP2C9 activ	EphB4 antag	CYP2C19 activ	CYP2C19 inhib
O=C(CN1CCC(n2nnc3cc(C(F)(F)F)ccc32)CC1)Nc1ccc2c(c1)CCC2	79	-	-	-	54
Cc1nc(N)sc1-c1csc(Nc2ccccc2)n1	83.1	-	-	-	85.0
CCOC(=O)CC(=O)CSc1nc2c(C)c(C)ccc2cc1C	54.3	-	-	-	61.0
COC(=O)C1C(O)=C(C=NCc2ccccc2)C(=O)CC1(C)C (stereo not drawn)	-	-	-	-	-
Cn1c(-c2sc3ccccc3c2Cl)n[nH]c1=S	77	-	-	-	52
COc1ccc(S(=O)(=O)NCCSc2ccc(Cl)cc2)cc1OC	.	.	-	.	.
COCCn1nnnc1C(c1cc(OC)ccc1OC)N1CCc2ccccc2C1 (stereo not drawn)	-	-	.	-	59
O=C(NCCc1csc(-c2cccnc2)n1)c1ccc(Br)o1	-	-	.	-	51.9
CCOC(=O)N1CCN(c2nc(-c3ccco3)cc(C(F)(F)F)n2)CC1	75.4	-	-	-	-
NC(=O)c1ccccc1NC(=O)CCN1C(=O)c2ccccc2C1=O	-	-	-	-	-
COc1ccc2nnc(-c3ccccc3)n2n1	-	-	-	-	-
CC(=O)Nc1ccc(OCC=C(Cl)Cl)cc1	-	-	16.2	-	-
O=C(NCCOc1nc(N2CCCCC2)nc(N2CCOCC2)n1)Nc1ccccc1	69.0	-	-	-	-
COc1ccc(CNC(=O)C(C)NC(=O)c2cc3ccccc3o2)cc1 (stereo not drawn)	76	-	-	-	-
CC(C)(C)NC(=O)CSc1nnc(-c2ccncc2)n1Cc1ccccc1	50	-	-	-	80
CCOc1ccccc1NS(=O)(=O)c1ccc(OC)c(OC)c1	.	.	-	.	.
CC(C)Cc1ccc(S(=O)(=O)N2CCCC2)cc1	78	-	-	-	91
CSc1ccc(S(=O)(=O)Nc2ccc(N3CCOCC3)c(Cl)c2)cc1	98	-	-	-	100
CCNCCNC(=O)c1c(O)c2ccccc2n(CC)c1=O	-	-	-	-	-
N#CC(C#N)=c1ccc2c(c1)NC1(CCCCC1)N=2	56.0	-	-	-	-
CCOC(=O)C1CCCCN1Cc1ccc(F)c(Br)c1 (stereo not drawn)	-	-	-	-	82
Cc1cc(C)nc(N2CCCC(C(=O)NCCc3cccc(F)c3)C2)n1 (stereo not drawn)	-	-	-	-	-
CC(=O)c1c(C)[nH]c(C(=O)N2CCN(c3ncccn3)CC2)c1C	64	-	-	-	96
Cc1ccccc1C(=O)N=c1sccn1C	-	-	-	-	93.1
Cc1cccc(CSc2nnnn2-c2ccccc2)c1	-	-	-	-	-
SMILES	CYP2C9 inh	CYP2C9 activ	EphB4 antag	CYP2C19 activ	CYP2C19 inhib
O=C(CN1CCOCCOCCOCC1)Nc1ccccc1	-	-	-	-	-
C=CCOC(=O)CCP(=O)(CCC(=O)OCC=C)c1ccccc1	-	-	-	-	-
Cc1ccc(OCCSc2cc(C)nc(N)n2)cc1	-	-	.	-	72.1
COc1ccccc1NC(=O)COc1ccc(CO)cc1Cl	92	-	-	-	97
CC1CCN(S(=O)(=O)c2ccc(NC(=O)CN3CCN(c4ccccc4)CC3)cc2)CC1	-	-	-	-	-
Cc1ccnc(N2CCC(C(=O)NNC(=O)c3ccccc3)CC2)n1	-	-	-	-	-
CCOn1c(=O)c(-c2cc3ccccc3o2)[n+]([O-])c2ccccc21	-	-	-	-	-
CCN(CCNC(=O)C1CCN(S(C)(=O)=O)CC1)c1ccccc1	-	-	-	-	-
Cc1nc(-c2ccccc2)nc2[nH]c(=O)n(-c3ccccc3)c(=O)c12	-	-	-	-	-
CCC(=O)Nc1ccc(NC(=O)c2cccc(OC)c2)nc1	.	.	-	.	.
CCCOC(=O)c1ccc(Oc2c(-c3ccc(OC)cc3O)n[nH]c2C)cc1	83.4	-	-	-	-
CCOC(=O)c1[nH]c2cc3c(cc2c1NC(=O)CN1CCC(C)CC1)OCO3	68	-	-	-	61
CS(=O)(=O)N1CCc2ccccc2C1	.	.	-	.	.
Nc1ccc2c(C(F)(F)F)cc(=O)oc2c1	-	-	-	-	-

Bioassay records as filed in PubChem BioAssay.
